About 14,000 (4.5%) of roughly 310,000 compounds showed an effect of 50% or more. Effects have a minus sign here. This excerpt belongs to a sample that is enriched for strong results.
What follows are molecules tested against human ether-à-go-go-related gene (hERG) potassium channel (human, UniProt Q12809) (assay: primary screen, population patch clamp on CHO cells stably expressing hERG; higher = less effect of the substance).
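Also: peak tail current of the secondary pulse compared with the same well before compound.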

human ether-à-go-go-related gene (hERG) potassium channel, sequence (Q12809 whole entry, looked up): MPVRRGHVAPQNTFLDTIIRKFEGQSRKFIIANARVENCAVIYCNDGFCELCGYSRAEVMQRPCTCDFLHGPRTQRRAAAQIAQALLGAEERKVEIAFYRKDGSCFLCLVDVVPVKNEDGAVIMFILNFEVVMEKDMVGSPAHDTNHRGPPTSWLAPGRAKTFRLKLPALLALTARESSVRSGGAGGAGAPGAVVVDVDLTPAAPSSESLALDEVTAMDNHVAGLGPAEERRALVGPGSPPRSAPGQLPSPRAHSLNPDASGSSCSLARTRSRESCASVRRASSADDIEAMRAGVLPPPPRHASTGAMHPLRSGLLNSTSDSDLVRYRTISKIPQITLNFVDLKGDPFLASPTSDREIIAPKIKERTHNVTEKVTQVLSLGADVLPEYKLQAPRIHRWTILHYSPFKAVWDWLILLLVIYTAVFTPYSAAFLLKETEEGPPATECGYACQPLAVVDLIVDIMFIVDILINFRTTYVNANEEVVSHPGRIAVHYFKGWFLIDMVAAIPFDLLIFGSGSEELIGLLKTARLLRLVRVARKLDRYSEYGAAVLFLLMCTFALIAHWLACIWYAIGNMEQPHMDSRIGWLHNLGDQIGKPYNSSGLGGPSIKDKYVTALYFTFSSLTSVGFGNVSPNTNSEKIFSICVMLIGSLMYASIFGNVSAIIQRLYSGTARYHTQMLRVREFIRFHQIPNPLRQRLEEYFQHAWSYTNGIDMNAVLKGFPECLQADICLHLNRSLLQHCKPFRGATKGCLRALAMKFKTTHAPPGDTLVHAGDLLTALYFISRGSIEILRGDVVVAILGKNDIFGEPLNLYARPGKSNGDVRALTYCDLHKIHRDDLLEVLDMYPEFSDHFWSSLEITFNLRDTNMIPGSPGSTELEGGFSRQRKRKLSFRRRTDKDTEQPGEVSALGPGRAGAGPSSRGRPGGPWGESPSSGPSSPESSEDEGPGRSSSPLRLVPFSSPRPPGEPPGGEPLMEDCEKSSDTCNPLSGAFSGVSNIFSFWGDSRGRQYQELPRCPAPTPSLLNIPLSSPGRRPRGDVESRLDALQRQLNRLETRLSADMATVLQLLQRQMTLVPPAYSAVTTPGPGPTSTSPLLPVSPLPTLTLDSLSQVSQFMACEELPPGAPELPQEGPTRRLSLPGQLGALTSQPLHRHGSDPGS

| SMILES | hERG current change (%, negative = inhibition) at 10uM |
| --- | --- |
| Cc1ccc(C(=O)Nc2ccc(NC(=O)c3ccco3)c(C)c2)cc1 | 14.7% |
| O=C(NCc1cccc(C(F)(F)F)c1)C1CCCN(c2cnccn2)C1 (centres unmarked) | -61% |
| C=CCN(c1nc(C)cc(OC)n1)S(=O)(=O)c1ccccc1 | -2.09% |
| O=c1c(-c2nnc(SCc3ccc(Cl)cc3Cl)o2)cccn1Cc1ccccc1 | -62.5% |
| COc1ccccc1CSc1ncc(-c2ccc([N+](=O)[O-])cc2)[nH]1 | -13.8% |
| COc1ccc(Cl)cc1NC(=O)CN(C)C(=O)c1cn(-c2ccccc2)nc1-c1cccnc1 | -59.9% |
| CCN(CC)CC#CCC(C)(c1ccccc1)c1ccccc1.Cl | -54.8% |
| CC(NC(=O)CN1CCCC1)c1ccccc1 (centres unmarked) | 21% |
| NC(=O)c1ccc(NC(=O)c2cc(S(=O)(=O)N3CCCCC3)ccc2N2CCOCC2)cc1 | -13.9% |
| CN(C)c1ccc(CNC(=O)CCNS(=O)(=O)c2cc(Br)cnc2N)cc1 | 12% |
| Cc1nc(C(=O)O)nn1-c1ccc([N+](=O)[O-])cc1 | 2.84% |
| O=C(NCc1ccccc1)N1CCn2c(nc3ccccc32)C1 | 2.53% |
| Cc1cc(Cl)c2oc(C(=O)N3CCN(c4cccc(C)n4)CC3)c(C)c2c1 | 16.3% |
| CCCCCN(C(=O)CCC(=O)OCCOc1ccccc1Cl)c1c(N)n(CCCC)c(=O)[nH]c1=O | -41.3% |
| O=C(N/N=C/c1ccccc1[N+](=O)[O-])c1cccs1 | 5.65% |
| COc1ccc(C(=O)CCC(=O)Nc2ccc(Cl)cc2)cc1 | 11.2% |
| CCc1nc(SCC(=O)N2CCN(C(=O)c3ccco3)CC2)c2c3c(sc2n1)CCCC3 | -46% |
| CC(=O)N1CCc2cc(Br)cc(S(=O)(=O)NCCCN3CCC(C)CC3)c21 | -16.8% |
| O=C(CN1CCOCC1)Nc1ccccc1F | 0.862% |
| O=C(NCCCN1CCOCC1)c1cccc(S(=O)(=O)N2CCN(c3ccccc3)CC2)c1 | -71.8% |
| Cc1ccc(-c2nnc(N3CCN(c4ccccn4)CC3)c3ccccc23)cc1 | -46.3% |
| O=C1OC(C(=O)Nc2nccs2)Cc2ccccc21 (centres unmarked) | 12.7% |
| COc1ccc2cc(C(=O)C3CCCN(Cc4cccc(C)n4)C3)ccc2c1 (centres unmarked) | -66.5% |
| Cc1cccc(OCc2n[nH]c(=S)n2-c2ccccc2)c1 | 10.1% |
| CCOC(=O)C1(Cc2ccccc2)CCN(Cc2cnn(-c3ccccc3)c2)CC1 | -81.4% |
| Cc1cc(NC(=O)COc2ccccc2)n(-c2ccccc2)n1 | -22.7% |
| O=c1[nH]cnc2cc(-c3ccc(Br)cc3)sc12 | 12.3% |
| N#CC1(NC(=O)COc2ccc3oc4ccccc4c3c2)CCCCC1 | 12.1% |
| CSc1ccc(CCNC(=O)c2ccc(CS(=O)Cc3ccccc3Cl)o2)cc1 (centres unmarked) | -2.87% |
